From PubChem BioAssay
Active and inactive are the calls of the source. Unless noted, the rule behind the calls is not given here.

Key:
[1] = tested on: Wnt5a (protein binding on small-molecule microarray); assay: small molecules binding Wnt5a protein – biophysical, small-molecule microarray, 635/667 nm fluorescence, primary screen (AID 1142); conditions: 635 nm fluorescence, higher = more signal;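 note: fluorescence read at 667 nm with signal to noise per printed feature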
[2] = ATP-based viability of Huh7 replicon cells – cell-based, CellTiter-Glo luminescence, basal, 48 h, cytotoxicity control for HCV replication inhibitor project, primary screen (AID 1143); conditions: higher = more signal, called active from +8 up or from −8 down;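 note: Huh7 hepatoma cells carrying a hepatitis C replication reporter with no stimulus; test concentration not given here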
[3] = Pseudomonas biofilm growth suppression – PAO1 strain, BacTiter-Glo luminescence, LB-PBS, primary screen (AID 1144); conditions: P. aeruginosa PAO1 biofilm, 12 h, higher = more signal
[4] = basal CRE-LacZ reporter activity in PC12 – cell-based, unstimulated, primary screen (AID 1145); conditions: no forskolin, luminescence, 4.5 h, higher = more signal, called active from +8 up or from −8 down
[5] = forskolin-driven CRE-LacZ activity in PC12 – cell-based, CRE-LacZ reporter, forskolin-stimulated, primary screen (AID 1146); conditions: luminescence, 4.5 h, higher = more signal, called active from +8 up or from −8 down;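 note: PC12 cells with 6xCRE LacZ reporter stimulated by forskolin 10 µM; beta-galactosidase reporter signal reflecting CREB driven transcription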
[6] = biological target: Streptavidin (Streptomyces avidinii) (UniProt P22629); assay: compounds binding control protein streptavidin – biophysical, small-molecule microarray, 635/667 nm fluorescence, artefact control for SMM compound annotation, primary screen (AID 1147); conditions: higher = more signal;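 note: signal reflects streptavidin binding to arrayed compounds as a control protein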
[7] = probe aInhba binding on compound microarray – biochemical, small-molecule microarray, 635/667 nm fluorescence, primary screen (AID 1148); conditions: higher = more signal;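 note: score merges 667nm spot fluorescence with signal-to-noise for antibody binding to printed compounds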
Torsin-1A (Homo sapiens) [8] = biological target: Torsin-1A (Homo sapiens) (UniProt O14656); assay: TOR1A wild-type binding on microarray – cell lysate, small-molecule microarray, lysate, 635/667 nm, primary screen (AID 1149); conditions: COS7 hTOR1A-WT lysate, 635 nm fluorescence, higher = more signal
Torsin-1A (Homo sapiens) [9] = biological target: Torsin-1A (Homo sapiens) (UniProt O14656); assay: torsin A mutant lysate binding on microarrays – cell lysate, small-molecule microarray, COS7 lysate, 635/667 nm fluorescence, primary screen (AID 1150); conditions: COS7 hTOR1A mutant lysate, 635 nm fluorescence, higher = more signal;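 note: score pools 667 nm emission and signal to noise measuring lysate protein binding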
[10] = tested on: Sonic hedgehog protein (Shh); assay: Sonic hedgehog microarray binding compounds – biochemical, small-molecule microarray, 635/667 nm fluorescence, primary screen (AID 1151); conditions: 635 nm fluorescence, higher = more signal;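 note: Shh protein binding to compounds spotted on small-molecule microarray slides; score combines spot fluorescence intensity with signal-to-noise across triplicate slides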

Sequence of Torsin-1A (Homo sapiens) (O14656 whole entry, looked up): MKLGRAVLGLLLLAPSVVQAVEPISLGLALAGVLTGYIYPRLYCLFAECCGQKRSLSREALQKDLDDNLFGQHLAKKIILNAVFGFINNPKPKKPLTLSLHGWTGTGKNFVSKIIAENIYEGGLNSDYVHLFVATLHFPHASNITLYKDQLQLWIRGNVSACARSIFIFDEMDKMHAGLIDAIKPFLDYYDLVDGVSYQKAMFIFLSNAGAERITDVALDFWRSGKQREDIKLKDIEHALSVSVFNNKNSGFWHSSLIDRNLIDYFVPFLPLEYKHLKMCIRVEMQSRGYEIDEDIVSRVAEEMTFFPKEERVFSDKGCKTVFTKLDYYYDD
Sequence of Streptavidin (Streptomyces avidinii) (P22629 whole entry, looked up): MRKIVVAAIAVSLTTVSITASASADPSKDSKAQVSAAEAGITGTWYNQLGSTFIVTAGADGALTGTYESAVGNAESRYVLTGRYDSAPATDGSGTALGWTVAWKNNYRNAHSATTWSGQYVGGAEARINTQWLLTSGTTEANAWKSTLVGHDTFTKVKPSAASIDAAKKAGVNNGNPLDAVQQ

| Compound | composite z-score [1] | z-score [2] | z-score [3] | z-score [4] | z-score [5] | composite z-score [6] | composite z-score [7] | composite z-score (Torsin-1A (Homo sapiens) [8]) | composite z-score (Torsin-1A (Homo sapiens) [9]) | composite z-score [10] |
| --- | --- | --- | --- | --- | --- | --- | --- | --- | --- | --- |
| C=CCOC(=O)[C@@H]1[C@H]2C(=O)O[C@H](c3ccccc3)[C@H](c3ccccc3)N2[C@H](c2ccc(OCCOC(=O)[C@@H]3C[C@@H]4C(=O)N[C@@H](CCCCN(C)C)C(=O)N4[C@@H]3c3ccc(O)cc3)cc2)[C@@]12C(=O)Nc1ccc(I)cc12 | 0.312 | -0.768 (inactive) | -0.975 (inactive) | -0.675 (inactive) | 0.595 (inactive) | 0.321 | 0.0649 | 0.724 | 1.84 | 1.74 |
| COC(=O)c1c(CC[C@@H](CO)NC(=O)N2CCC[C@H]2Cn2cc(-c3ccccn3)nn2)oc(C(C)=O)c1C(=O)OC | -0.249 | -1.44 (inactive) | -0.95 (inactive) | 0.395 (inactive) | -0.0037 (inactive) | -0.281 | -0.0178 | 0.0323 | 1.2 | 0.515 |
| CCCN1C(=O)[C@]2(CCS(=O)(=O)c3ccccc3)N=C(c3ccc(OCCCO)cc3)O[C@@H]2c2ccccc21 | 0.419 | -4.93 (inactive) | -1.32 (inactive) | -0.254 (inactive) | -1.53 (inactive) | 1.24 | 0.0475 | 1.33 | 1.24 | 1.13 |
| CC(C)C[C@H]1NC(=O)[C@@]23C(=O)N[C@@H](Cc4ccccc4)C2[C@H](C)[C@@]2(C)O[C@H]2C3/C=C/C/C=C\CNC(=O)[C@H](Cc2ccccc2)NC1=O (stereo not given in full) | 0.234 | -0.73 (inactive) | -0.137 (inactive) | -0.416 (inactive) | -0.862 (inactive) | -0.279 | -0.0189 | 0.839 | 0.716 | 2.06 |
| COc1ccc([Si](C)(C)[C@H]2[C@H](CCn3cc([C@H](O)c4ccccc4)nn3)O[C@@]3(C(=O)N(Cc4cccc(N5CCOC5=O)c4)c4ccccc43)[C@@H]2C)cc1 | 0.488 | -1.78 (inactive) | -0.394 (inactive) | -0.36 (inactive) | 1.32 (inactive) | 0.283 | -0.362 | 0.132 | 0.199 | 1.5 |
| COc1ccc(CCN2C(=O)[C@@]3(c4ccc([N+](=O)[O-])cc4)CC(=O)N(C4CCCCC4)[C@@H]3c3ccc(CO)cc32)cc1 | -0.0463 | 0.443 (inactive) | 0.0718 (inactive) | -0.0512 (inactive) | 0.86 (inactive) | -0.298 | 0.158 | 0.209 | 0.128 | 1.19 |
| C=CC[C@@]1(C(N)=O)N=C(c2ccc(OCCCO)cc2)O[C@@H]1c1ccccc1CN=[N+]=[N-] | 0.186 | -3.34 (inactive) | -0.58 (inactive) | 1.8 (inactive) | -1.35 (inactive) | 0.456 | 0.233 | 0.183 | 0.0254 | -0.776 |
| CN1C(=O)C2C=CC(C(O)C3CCCCC3)N(Nc3ccc([N+](=O)[O-])cc3[N+](=O)[O-])C2C1=O (stereo not given) | 0.326 | 0.729 (inactive) | 1.17 (inactive) | 0.626 (inactive) | 1.37 (inactive) | 1.2 | -0.024 | 1.27 | 1.04 | -0.0056 |
| CN(C)CCCC[C@@H]1NC(=O)[C@H]2C[C@@H](C(=O)NCCCCCNC(=O)CS)[C@@H](c3cccc(OCCO)c3)N2C1=O | 0.12 | 0.358 (inactive) | -0.358 (inactive) | -0.114 (inactive) | 0.547 (inactive) | 0.182 | -0.128 | 0.537 | 0.749 | 1.72 |
| CN(C)C(=O)[C@@]1(Cc2ccccc2CN=[N+]=[N-])N=C(c2ccc(OCCCO)cc2)O[C@H]1c1ccccc1 | 0.522 | -2.54 (inactive) | 0.378 (inactive) | 0.629 (inactive) | -0.524 (inactive) | -0.154 | 0.7 | 0.209 | 0.681 | -0.221 |
| O=C1c2ccccc2[C@@]2(Cc3ccccc3N(CC(F)(F)F)C2=O)[C@H](c2ccc(CO)cc2)N1Cc1ccccc1Cl | 0.125 | 0.289 (inactive) | -0.165 (inactive) | -0.141 (inactive) | -1.11 (inactive) | 0.0272 | -0.0256 | 0.0329 | 0.293 | 1.42 |
| CN(C)CCCNC(=O)[C@@]1(c2ccc([N+](=O)[O-])cc2)CC(=O)N(C2CCCCC2)[C@@H]1c1ccc(CO)cc1 | -0.217 | -0.406 (inactive) | 0.382 (inactive) | 0.234 (inactive) | -0.342 (inactive) | 0.494 | 0.0342 | -0.485 | -0.161 | 0.371 |
| O=C1OCCC/C=C\[C@H]2OC34C=CCN(Cc5ccccc5)C(=O)[C@H]3N(CCCCCCO)C(=O)[C@@H]4C12 (stereo not given in full) | -0.489 | 0.233 (inactive) | -1.14 (inactive) | 1.01 (inactive) | 0.0851 (inactive) | -0.821 | -0.147 | -0.309 | 1.9 | -0.693 |
| CCOC(=O)C=Cc1cc([N+](=O)[O-])ccc1O | -0.128 | -4.44 (inactive) | -0.283 (inactive) | 0.173 (inactive) | -2.08 (inactive) | 0.572 | -0.0523 | 0.437 | 0.328 | -0.117 |
| COc1ccc(CCN2C(=O)[C@@]3(Cc4ccccc42)c2ccccc2C(=O)N(Cc2ccccc2C(F)(F)F)[C@H]3c2ccc(CO)cc2)cc1 | 0.268 | -4.12 (inactive) | -1.41 (inactive) | -0.554 (inactive) | -0.361 (inactive) | -0.228 | -0.208 | 0.208 | 0.087 | 1.9 |
| COc1ccc(C(=O)Nc2ccc(CN3C(=O)[C@@]4(O[C@@H](CC(=O)N5CCC[C@H]5CO)[C@H]([Si](C)(C)c5ccc(OC)cc5)[C@H]4C)c4ccccc43)cc2)cc1 | 0.553 | -1.38 (inactive) | -1.34 (inactive) | 1.88 (inactive) | -0.0184 (inactive) | 0.648 | 0.0074 | 0.826 | 0.797 | 1.66 |
| C=CCOC(=O)[C@@H]1[C@H]2C(=O)O[C@H](c3ccccc3)[C@H](c3ccccc3)N2[C@H](c2ccc(OCCOC(=O)[C@@H]3C[C@@H]4C(=O)N[C@@H](CCCC[N+](C)(C)C)C(=O)N4[C@@H]3c3cccc(OCCO)c3)cc2)[C@@]12C(=O)Nc1ccc(I)cc12 | 0.596 | -2.13 (inactive) | -1.22 (inactive) | 0.0084 (inactive) | 1.83 (inactive) | 0.337 | -0.122 | 0.993 | 1.15 | 1.99 |
| CCOC(=O)C[C@H]1[C@H](OC(=O)c2cc3ccccc3oc2=O)[C@@H](NC(=O)Cc2ccc(OC)cc2)c2cc(OCCCO)ccc2N1C(=O)c1ccccc1 | 0.0687 | -3.21 (inactive) | -0.797 (inactive) | 4.1 (inactive) | -0.27 (inactive) | 0.308 | 0.0713 | 0.388 | 0.804 | 0.189 |
| COc1ccc(C(=O)Nc2ccc(CN3C(=O)[C@@]4(O[C@@H](CCn5cc([C@H](O)c6ccccc6)nn5)[C@H]([Si](C)(C)c5ccc(OC)cc5)[C@H]4C)c4ccccc43)cc2)cc1 | -0.0152 | -3.46 (inactive) | -0.576 (inactive) | 2.4 (inactive) | -1.04 (inactive) | 0.865 | -0.0405 | 0.253 | 0.163 | 1.51 |
| CC1(C)[C@@H]2CC(C(O)C3C=CC4C(=O)N(c5ccccc5)C(=O)C4N3Nc3ccccc3)=C[C@H]1C2 (stereo not given in full) | 0.0836 | 0.355 (inactive) | -0.959 (inactive) | 1 (inactive) | 0.874 (inactive) | 0.595 | 0.571 | -0.37 | -0.233 | -0.385 |
| COC(=O)c1c(CC[C@@H](CO)NC(=O)N[C@@H](C)Cn2cc(C3(O)CCCCC3)nn2)oc(C(C)=O)c1C(=O)OC | 0.315 | -2.63 (inactive) | -1.04 (inactive) | 1.59 (inactive) | 0.214 (inactive) | 0.533 | 0.225 | 1.07 | 0.91 | 2.06 |
| C=CCOC(=O)[C@H]1[C@@H]2C(=O)O[C@@H](c3ccccc3)[C@@H](c3ccccc3)N2[C@@H](c2ccc(OCCOC(=O)[C@@H]3C[C@@H]4C(=O)N5CCC[C@H]5C(=O)N4[C@@H]3c3cccc(OCCO)c3)cc2)[C@]12C(=O)Nc1ccccc12 | 0.537 | 0.0308 (inactive) | -0.0247 (inactive) | -0.675 (inactive) | 0.0527 (inactive) | -0.274 | 0.325 | 0.459 | 0.767 | 1.56 |
